Compound activity: PubChem BioAssay, National Center for Advancing Translational Sciences (NCATS)
S2 tox = cell viability loss in ATXN counter-screen | Potency, µM (highest dose often 56.7 µM), most hits filed as cytotoxic | 400,000 tested, 0.49% active | S2 cells (HEK-293 line with an ATXN2-luciferase reporter) viability, CellTiter-Fluor protease fluorescence, 24 h; note: nearly all actives have a fitted effect of over 40% in size
HT1080 IDH1KD tx = HT-1080 IDH1 knockdown cell toxicity (counter line) | HT-1080 IDH1 knockdown viability, ATP luminescence, 48 h | Potency, µM (highest dose often 46.1 µM), without a hit: at the highest dose activity, negative = toxicity, most hits filed as cytotoxic | 360,000 tested, 2% active;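 note: 0% = DMSO wells and -100% = cell-free medium wells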
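Luminescent ATP read-out (CellTiter-Glo, 10 min at room temperature) after 48 h compound exposure at 37 °C gave viability of IDH1-knockdown HT-1080 cells. Activity was normalised to DMSO and cell-free wells, then fitted as concentration-response curves.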
KB-V1 cytotox = kills drug-selected multidrug resistant KB-V1 cells. KB-V1 MDR cells viability, CellTiter-Glo, 72 h. Potency, µM (series often up to 46.1 µM), hits mostly cytotoxic. 400,000 tested, 3.4% active; note: % is set by controls: 0 for no effect and ±100 for the full control effect; nearly all actives have a fitted effect of over 60% in size
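Readout: CellTiter-Glo luminescence, 10 min after addition. Cells: KB-V1 MDR subline, 72 h at 37 degrees C with compound. Analysis: corrected, normalized data fitted to concentration-effect curves.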
HT1080-NT tox = kills 2HG-producing HT-1080-NT fibrosarcoma cells; HT-1080-NT fibrosarcoma viability, CellTiter-Glo ATP luminescence, 48 h; Potency, µM (series often up to 46.1 µM), inactives show top-dose activity, negative = less viability, hits mostly cytotoxic; 360,000 tested, 1.6% active; AID 686970;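 note: NT is the 2HG producing partner of a matched IDH1 knockdown line; 0% = DMSO-treated cells and -100% = media-only wells without cells; nearly all actives have a fitted effect of over 55% in size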
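Toxicity toward the 2HG-producing NT line was scored as %Activity, normalised to DMSO and no-cell wells, from CellTiter-Glo luminescence after 48 hours' treatment.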
KB-3-1 tox = kills parental KB-3-1 adenocarcinoma cells; KB-3-1 viability, CellTiter-Glo ATP luminescence, 72 h; Potency, µM (titrated, usually from 46.1 µM), most hits filed as cytotoxic; 400,000 tested, 1.4% active; AID 1347075; note: % is set by controls: 0 for no effect and ±100 for the full control effect; nearly all actives have a fitted effect of over 60% in size
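Here the drug-naive KB-3-1 line serves as comparator for MDR sub-line selectivity; cells received compound titrations, 72 h at 37 °C, then CellTiter-Glo readout.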
ATXN2 expr inh = reduces ATXN2 reporter expression in HEK-293 cells; HEK-293 ATXN2-luciferase reporter, luminescence, 24 h; Potency, µM (highest dose often 57 µM), inactives show top-dose activity change, negative = inhibition, usual class: inhibitors; 360,000 tested, 0.72% active; note: % is set by controls: 0 for no effect and ±100 for the full control effect; nearly all actives have a fitted effect of over 55% in size
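ATXN2-luciferase reporter cells (luciferase flanked by upstream and downstream ATXN2 gene portions) were treated 24 h at 37 °C with compounds at up to 57 uM. SteadyGlo luminescence gave expression; GF-AFC fluorescence gave viability.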
* hit, by the source's call; i = inactive; u = inconclusive; x = no result given; [ ] = dose if it differs, or a comment. The list is not random: actives were taken first. Their share in the collection is about 6.2%. Calls come from the whole dose curve; as a rule, active = well fitted curve in the direction sought with a large enough effect; inconclusive = small, poorly fitted or top-dose-only effect, or another doubt; inactive = no such curve, though single readings can be large; an effect the other way counts as inactive or inconclusive. Potency is the fitted concentration of half-maximal effect.

SMILES | S2 tox | HT1080 IDH1KD tx | KB-V1 cytotox | HT1080-NT tox | KB-3-1 tox | ATXN2 expr inh
CC(=O)c1ccc(NC(=S)N2CCN(c3cccc(Cl)c3)CC2)cc1 | i | 5% | i | -15% | i | -11%[11.3 µM]
C=CCn1cnc2c(c1=O)c1nc3ccccc3nc1n2/N=C/c1cc(OC)c(OC)c(OC)c1 | i | u | u | u | i | u
O=C(CCCN1C(=O)C(=Cc2ccc3c(c2)OCO3)SC1=S)Nc1ccc(C(=O)O)c(O)c1 | u | 10% | i | 1% | i | 12%
CN(C(=O)c1ccc(-c2nn(C)c(=O)c3ccccc23)cc1)C1CCCCC1 | i | 1% | 4.1µM* | -21% | 18µM* | -8%
COc1cc(OC)cc(C2=Cc3ccc(OC)cc3C(CC(C)=O)N2c2ccc(-c3cccs3)cc2)c1 (centres undefined) | u | -12% | i | -2% | 7.3µM* | -2%
CC(C)n1c(NCc2ccccc2O)nc2ccccc21 | i | -7% | i | 1% | i | 0%
CCCN1CNc2c(c(=O)[nH]c(=S)n2CCc2ccc(OC)cc2)C1 | x | 19% | x | 0% | x | x
O=C1NC(Cc2ccccc2)c2nc3ccccc3c(=O)n2-c2cc3ccccc3cc21 (centres undefined) | u | 9.2µM* | u | u | 13µM* | u
NS(=O)(=O)c1ccc2nc(NC(=O)COc3ccc(Cl)cc3Cl)sc2c1 | u | x | u | x | i | 2%
O=C(COC(=O)CCc1ccccc1)Nc1ccc(F)cc1Cl | i | 20% | i | 14% | i | -10%
Cc1ccc2nc(-c3ccc(SCC(=O)O)nc3)[nH]c2c1 | i | -7% | i | -6% | i | u
CCOc1ccc(OCCC(=O)N(CCC(C)C)c2c(N)n(Cc3ccccc3)c(=O)[nH]c2=O)cc1 | i | -4% | i | 2% | i | -13%
COc1cc(OC)cc(C(=O)N/N=C/c2ccc(OC)c(COc3ccc4ccccc4c3)c2)c1 | i | 21µM* | u | u | u | -16%
CCc1ccc2c(c1)c(=O)c(S(=O)(=O)c1ccccc1)cn2CC(=O)Nc1cc(C)ccc1C | i | x | u | x | i | -1%
COc1ccc(N2CCN(C(=O)CSc3nnnn3-c3ccc4c(c3)OCCO4)CC2)cc1 | i | -25% | 21µM* | 0% | i | 0%
COc1ccc(C(=O)Nc2ccc(S(=O)(=O)N3CCOCC3)cc2)cc1 | i | -5% | i | 4% | i | -6%
CCOc1ccc(N(CC(=O)Nc2cccc(F)c2)S(=O)(=O)c2c(C)noc2C)cc1 | i | u | u | u | 21µM* | -22%
CC(C)N(C)c1ncnc2c1ncn2[C@H]1CN(Cc2ccncc2)C[C@@H](CO)O1 | i | 1% | i | 3% | i | 8%
Cn1cc(/C=C/C(=O)c2ccccc2)c2ccccc21 | i | -19% | u | -9% | i | -18%
CCOC(=O)CCC(=O)Nc1ncnc2c1C(c1ccccc1)c1c(ccc3ccccc13)O2 (centres undefined) | u | x | i | x | u | u
COc1ccc(CCNC(=O)c2cccc(S(=O)(=O)N3CCCCC3)c2)cc1 | i | -8% | i | -6% | i | -11%
Cc1ccc(CSCCNC(=O)c2cccc([N+](=O)[O-])c2)cc1 | i | -2% | 18µM* | -1% | i | -7%
CCOC(=O)c1ccc(NC(=O)C2(c3ccccc3)CCCC2)cc1 | i | 1% | 15µM* | 4% | i | 3%
Cc1cc(N2CCN(c3ccccc3Cl)CC2)n2cc(-c3ccccc3)nc2n1 | u | u | 16µM* | -28% | u | u
C[C@]12C=CC(=O)C=C1[C@@H](F)C[C@@H]1[C@@H]2[C@@H](O)C[C@@]2(C)[C@H]1CC[C@]2(O)C(=O)CO | i | x | x | x | x | -2%
SMILES | S2 tox | HT1080 IDH1KD tx | KB-V1 cytotox | HT1080-NT tox | KB-3-1 tox | ATXN2 expr inh
COCC(=O)Nc1cc(C(=O)NC2CCc3ccccc32)c2c(c1)nc(-c1ccncc1)n2C (centres undefined) | i | x | x | x | x | x
COc1ccc(/C=N\NC(=O)c2ccccc2OC)cc1COc1ccccc1C | i | -1% | i | -8% | i | 8%
COc1ccccc1CNC(=O)C(CCSC)NC(=O)C1CCC(C)CC1 (centres undefined) | i | 1% | 4.1µM* | -3% | i | 4%
CC(C)C(=O)Nc1cccc(NC(=S)NC(=O)c2ccc(Cl)cc2)c1 | i | u | 2.9µM* | u | u | 5%
Cc1ccc2[nH]c3c(c2c1)CCCC3=O | u | -6% | 1.8µM* | -7% | 1.8µM* | 63%
COC(=O)/C(=C\c1ccc(O)cc1)c1nc2ccccc2[nH]1 | i | 0% | i | 9% | i | x
O=C(c1[nH]c(C(F)(F)F)nc1-c1ccccc1)N1CCc2c([nH]c3ccccc23)C1 | i | 4.6µM* | i | u | 5.8µM* | 5%
O=C1Nc2cccnc2N(C(=O)CCl)c2ccccc21 | 20µM* | 16µM* | 16µM* | u | 21µM* | u
CN(C)c1ccc(C(=O)c2ccc(N(C)C)c3ccccc23)cc1 | i | 0.026µM* | u | u | 0.092µM* | 64%
CCS(=O)(=O)NCC(c1ccco1)N1CCN(c2ccccc2)CC1 (centres undefined) | i | -1% | 23µM* | 0% | i | 6%
O=C(Oc1ccc(/C=N/Nc2ccccc2)cc1)c1ccccc1 | i | -24% | i | -25% | i | 0%
O=S1(=O)c2ccc(Br)cc2N2CCC[C@H]2CN1Cc1ccccc1 | i | 5.8µM* | 5.2µM* | u | u | -15%
COc1ccccc1C1CC(=O)Nc2cc3c(cc21)OCCO3 (centres undefined) | u | 1.8µM* | 5.8µM* | 2.2µM* | u | -17%
CC(C)OC(=O)c1c(NC(=O)C2c3ccccc3Oc3ccccc32)sc2c1CCCC2 | i | x | i | x | i | -2%
COc1cccc(C(=O)NCC2Cc3cccc(-c4cccnc4)c3O2)c1 (centres undefined) | i | x | x | x | x | x
O=C(CCc1nc2ccccc2[nH]1)Nc1ccccc1 | i | u | i | 27% | i | 28%
